According to the supplement of paper PMC6411743:
± gives the standard deviation of the averaged measurements. About 5,400 targets were measured; listed, in parts, are those with the largest changes and a random draw of the rest.

Compound: Nc1nc2c(ncn2[C@@H]2O[C@H](COP(=O)(O)OP(=O)(O)OP(=O)(O)O)[C@@H](O)[C@H]2O)c(=O)[nH]1 [guanosine triphosphate]
Test: NP40-soluble protein abundance relative to vehicle (solubility fold change) (ratio); higher = more soluble protein in presence of GTP
Method in brief: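 Data come from three independent experiments in which Dounce-homogenised Jurkat crude lysate was treated at eight concentrations from 0.1 to 10 mM. Treatment ran 10 min at room temperature and then 3 min at 37 °C, after which 0.8% NP40 and benzonase were added for 60 min at 4 °C before ultracentrifugation. The supernatant underwent TMT labelling and LC-MS/MS, and vsn-normalised intensities were expressed as fold change against the detergent-processed vehicle in each replicate.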

UniProt Q01081, sequence (Q01081 whole entry, looked up, other chains not shown): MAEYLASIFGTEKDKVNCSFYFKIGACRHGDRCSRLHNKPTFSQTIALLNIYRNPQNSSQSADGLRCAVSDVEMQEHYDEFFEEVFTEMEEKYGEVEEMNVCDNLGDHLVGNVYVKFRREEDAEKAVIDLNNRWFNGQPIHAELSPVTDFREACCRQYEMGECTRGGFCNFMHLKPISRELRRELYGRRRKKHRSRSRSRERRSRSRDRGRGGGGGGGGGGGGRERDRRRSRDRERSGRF
UniProt P22830, sequence (P22830 whole entry, one chain of several): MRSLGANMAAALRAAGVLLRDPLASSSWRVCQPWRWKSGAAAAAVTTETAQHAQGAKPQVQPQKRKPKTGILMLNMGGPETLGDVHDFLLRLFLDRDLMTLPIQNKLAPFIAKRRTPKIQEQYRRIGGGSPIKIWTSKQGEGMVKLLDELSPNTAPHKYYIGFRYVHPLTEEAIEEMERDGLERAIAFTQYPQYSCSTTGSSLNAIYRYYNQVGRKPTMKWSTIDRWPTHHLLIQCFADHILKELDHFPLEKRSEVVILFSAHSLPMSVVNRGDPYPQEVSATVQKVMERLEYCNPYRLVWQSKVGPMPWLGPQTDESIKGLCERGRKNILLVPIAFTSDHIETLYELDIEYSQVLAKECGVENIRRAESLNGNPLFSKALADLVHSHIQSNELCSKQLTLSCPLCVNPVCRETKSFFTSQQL
UniProt O14980, sequence (O14980 whole entry): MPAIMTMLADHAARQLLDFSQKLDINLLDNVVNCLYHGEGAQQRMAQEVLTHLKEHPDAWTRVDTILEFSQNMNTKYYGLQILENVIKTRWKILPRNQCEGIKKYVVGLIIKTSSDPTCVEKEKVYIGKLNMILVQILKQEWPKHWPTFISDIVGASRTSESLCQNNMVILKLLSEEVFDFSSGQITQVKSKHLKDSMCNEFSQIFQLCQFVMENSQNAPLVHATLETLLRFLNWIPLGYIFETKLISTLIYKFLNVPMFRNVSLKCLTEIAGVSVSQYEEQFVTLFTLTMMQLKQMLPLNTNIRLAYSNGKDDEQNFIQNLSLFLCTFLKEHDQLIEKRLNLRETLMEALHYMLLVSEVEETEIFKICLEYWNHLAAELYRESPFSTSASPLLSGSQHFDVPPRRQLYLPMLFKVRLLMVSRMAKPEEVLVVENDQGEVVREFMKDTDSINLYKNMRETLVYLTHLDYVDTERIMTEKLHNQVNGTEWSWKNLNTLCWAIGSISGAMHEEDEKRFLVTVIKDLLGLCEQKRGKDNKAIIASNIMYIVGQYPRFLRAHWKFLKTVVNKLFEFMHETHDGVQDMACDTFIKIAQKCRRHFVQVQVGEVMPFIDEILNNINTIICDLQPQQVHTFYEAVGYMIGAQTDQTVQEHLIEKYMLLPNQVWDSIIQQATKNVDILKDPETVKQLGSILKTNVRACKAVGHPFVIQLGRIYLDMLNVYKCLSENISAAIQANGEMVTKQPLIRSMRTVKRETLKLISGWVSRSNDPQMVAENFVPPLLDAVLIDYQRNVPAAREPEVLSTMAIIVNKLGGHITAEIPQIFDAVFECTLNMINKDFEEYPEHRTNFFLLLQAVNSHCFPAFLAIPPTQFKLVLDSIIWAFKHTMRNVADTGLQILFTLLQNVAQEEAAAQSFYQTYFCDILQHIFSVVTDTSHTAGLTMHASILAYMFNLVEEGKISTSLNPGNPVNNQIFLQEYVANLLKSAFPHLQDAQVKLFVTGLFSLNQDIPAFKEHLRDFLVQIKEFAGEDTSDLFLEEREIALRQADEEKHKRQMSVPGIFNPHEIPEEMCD
UniProt P09874, sequence (P09874 whole entry): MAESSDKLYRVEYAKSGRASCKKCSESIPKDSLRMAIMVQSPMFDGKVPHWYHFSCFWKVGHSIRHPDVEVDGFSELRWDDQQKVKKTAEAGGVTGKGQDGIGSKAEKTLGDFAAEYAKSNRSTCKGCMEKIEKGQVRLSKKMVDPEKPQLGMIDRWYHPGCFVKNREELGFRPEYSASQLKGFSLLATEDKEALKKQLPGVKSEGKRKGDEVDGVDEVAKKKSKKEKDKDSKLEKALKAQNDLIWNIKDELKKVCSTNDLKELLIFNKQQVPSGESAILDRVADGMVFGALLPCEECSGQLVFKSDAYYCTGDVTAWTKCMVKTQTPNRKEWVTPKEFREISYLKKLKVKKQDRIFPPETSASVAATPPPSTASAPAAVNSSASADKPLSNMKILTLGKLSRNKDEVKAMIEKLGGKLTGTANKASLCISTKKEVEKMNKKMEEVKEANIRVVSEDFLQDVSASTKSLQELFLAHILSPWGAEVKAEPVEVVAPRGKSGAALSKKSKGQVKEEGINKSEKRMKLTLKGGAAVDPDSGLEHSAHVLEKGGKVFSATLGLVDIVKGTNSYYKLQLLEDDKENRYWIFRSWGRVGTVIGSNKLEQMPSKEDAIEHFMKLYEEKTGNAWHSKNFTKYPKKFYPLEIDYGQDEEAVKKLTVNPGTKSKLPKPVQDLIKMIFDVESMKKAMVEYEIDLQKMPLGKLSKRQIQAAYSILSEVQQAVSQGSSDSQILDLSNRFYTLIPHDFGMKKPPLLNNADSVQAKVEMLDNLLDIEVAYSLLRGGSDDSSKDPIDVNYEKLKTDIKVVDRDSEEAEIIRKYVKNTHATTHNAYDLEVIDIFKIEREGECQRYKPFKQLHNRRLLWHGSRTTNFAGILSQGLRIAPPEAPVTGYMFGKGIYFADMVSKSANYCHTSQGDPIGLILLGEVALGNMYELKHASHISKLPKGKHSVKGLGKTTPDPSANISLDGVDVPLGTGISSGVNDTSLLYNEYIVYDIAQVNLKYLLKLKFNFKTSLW
UniProt Q9HAH7, sequence (Q9HAH7 whole entry, one chain of several): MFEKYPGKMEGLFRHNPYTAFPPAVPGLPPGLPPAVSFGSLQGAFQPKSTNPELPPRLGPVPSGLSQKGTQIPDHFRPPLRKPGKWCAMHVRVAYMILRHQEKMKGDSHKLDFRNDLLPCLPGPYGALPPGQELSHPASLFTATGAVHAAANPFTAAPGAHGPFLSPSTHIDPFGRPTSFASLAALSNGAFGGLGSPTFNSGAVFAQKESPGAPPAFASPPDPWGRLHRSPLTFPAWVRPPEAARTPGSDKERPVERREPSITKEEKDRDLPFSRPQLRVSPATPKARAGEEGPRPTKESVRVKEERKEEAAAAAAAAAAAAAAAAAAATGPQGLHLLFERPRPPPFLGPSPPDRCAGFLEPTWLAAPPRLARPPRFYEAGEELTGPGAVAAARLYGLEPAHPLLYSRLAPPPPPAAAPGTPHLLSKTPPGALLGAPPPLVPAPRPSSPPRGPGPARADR
UniProt O75822, sequence (O75822 whole entry): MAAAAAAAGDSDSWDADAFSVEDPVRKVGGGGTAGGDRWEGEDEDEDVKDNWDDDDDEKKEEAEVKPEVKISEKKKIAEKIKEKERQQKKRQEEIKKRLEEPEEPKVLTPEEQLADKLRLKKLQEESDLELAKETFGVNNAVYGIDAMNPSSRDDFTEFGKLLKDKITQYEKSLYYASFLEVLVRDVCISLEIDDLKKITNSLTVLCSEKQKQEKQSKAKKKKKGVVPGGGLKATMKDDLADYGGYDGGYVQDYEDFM
UniProt O15042, sequence (O15042 whole entry, one chain of several): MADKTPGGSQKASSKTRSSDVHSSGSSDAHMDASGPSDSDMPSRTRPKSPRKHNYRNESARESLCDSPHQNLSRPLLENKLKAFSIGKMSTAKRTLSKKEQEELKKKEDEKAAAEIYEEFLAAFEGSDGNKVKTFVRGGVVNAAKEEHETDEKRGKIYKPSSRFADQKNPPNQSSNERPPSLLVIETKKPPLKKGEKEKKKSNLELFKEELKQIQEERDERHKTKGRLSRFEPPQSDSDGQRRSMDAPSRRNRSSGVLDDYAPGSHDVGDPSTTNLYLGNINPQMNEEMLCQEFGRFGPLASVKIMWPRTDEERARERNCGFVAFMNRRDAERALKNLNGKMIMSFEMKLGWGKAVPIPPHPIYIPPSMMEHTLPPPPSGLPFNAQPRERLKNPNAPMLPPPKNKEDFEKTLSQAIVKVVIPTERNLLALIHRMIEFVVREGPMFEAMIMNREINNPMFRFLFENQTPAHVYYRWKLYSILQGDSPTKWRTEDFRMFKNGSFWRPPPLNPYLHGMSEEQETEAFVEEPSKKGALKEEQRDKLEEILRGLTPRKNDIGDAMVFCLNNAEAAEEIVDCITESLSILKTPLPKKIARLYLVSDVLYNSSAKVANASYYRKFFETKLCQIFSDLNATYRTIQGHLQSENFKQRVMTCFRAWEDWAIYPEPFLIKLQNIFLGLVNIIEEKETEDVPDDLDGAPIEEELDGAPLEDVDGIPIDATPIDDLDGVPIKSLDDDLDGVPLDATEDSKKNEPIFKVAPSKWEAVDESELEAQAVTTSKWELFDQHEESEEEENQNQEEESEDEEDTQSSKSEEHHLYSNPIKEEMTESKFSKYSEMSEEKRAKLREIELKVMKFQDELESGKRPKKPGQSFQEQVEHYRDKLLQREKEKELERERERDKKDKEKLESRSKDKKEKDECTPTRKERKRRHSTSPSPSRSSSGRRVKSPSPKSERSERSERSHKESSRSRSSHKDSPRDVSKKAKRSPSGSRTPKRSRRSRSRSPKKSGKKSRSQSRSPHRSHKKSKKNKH
UniProt Q13227, sequence (Q13227 whole entry, one chain of several): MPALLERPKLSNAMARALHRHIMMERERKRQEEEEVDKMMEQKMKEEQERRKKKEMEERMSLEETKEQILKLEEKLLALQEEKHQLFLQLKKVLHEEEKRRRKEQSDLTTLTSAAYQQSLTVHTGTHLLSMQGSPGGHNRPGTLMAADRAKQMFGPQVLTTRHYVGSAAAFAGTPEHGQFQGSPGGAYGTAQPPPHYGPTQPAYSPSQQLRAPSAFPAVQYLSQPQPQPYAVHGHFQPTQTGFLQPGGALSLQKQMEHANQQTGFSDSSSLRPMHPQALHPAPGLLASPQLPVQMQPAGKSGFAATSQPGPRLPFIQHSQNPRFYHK
UniProt P17096, sequence (P17096 whole entry): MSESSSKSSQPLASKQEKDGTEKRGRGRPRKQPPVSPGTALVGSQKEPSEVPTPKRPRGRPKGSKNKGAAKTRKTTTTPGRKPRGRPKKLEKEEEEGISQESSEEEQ

Target	NP40-soluble protein abundance (concentration: 0.1mM)	NP40-soluble protein abundance (concentration: 0.5mM)	NP40-soluble protein abundance (concentration: 1mM)	NP40-soluble protein abundance (concentration: 2mM)	NP40-soluble protein abundance (concentration: 4mM)	NP40-soluble protein abundance (concentration: 6mM)	NP40-soluble protein abundance (concentration: 8mM)	NP40-soluble protein abundance (concentration: 10mM)
IGFBP2 (UniProt P18065)	0.9 ± 0.042	0.884 ± 0.053	0.983 ± 0.035	0.997 ± 0.043	0.995 ± 0.028	0.934 ± 0.062	1.02 ± 0.054	1.05 ± 0.087
HIST1H1E (UniProt P10412)	1.02 ± 0.12	1.05 ± 0.1	1.13 ± 0.15	1.24 ± 0.11	1.26 ± 0.055	1.38 ± 0.064	1.28 ± 0.18	2.05 ± 0.41
P0DN76|Q01081|Q01081-2 (UniProt Q01081+P0DN76)	1.23 ± 0.074	1.61 ± 0.28	1.64 ± 0.32	1.67 ± 0.32	1.71 ± 0.36	1.78 ± 0.4	1.79 ± 0.45	1.76 ± 0.38
M0R2S1|P62987 (UniProt P62987)	0.88 ± 0.084	0.895 ± 0.11	1.01 ± 0.17	0.915 ± 0.11	0.89 ± 0.089	0.886 ± 0.068	0.867 ± 0.12	0.941 ± 0.11
UniProt P00387|P00387-2|P00387-3	1.11 ± 0.13	1.1 ± 0.14	0.945 ± 0.11	0.947 ± 0.15	0.938 ± 0.14	0.925 ± 0.14	0.882 ± 0.1	0.853 ± 0.14
UniProt O00567	1.05 ± 0.035	1.03 ± 0.046	1.1 ± 0.087	1.23 ± 0.075	1.55 ± 0.12	1.75 ± 0.12	2.06 ± 0.14	2.48 ± 0.13
NUP62 (UniProt P37198)	0.8692 ± 0.0052	0.889 ± 0.025	1.01 ± 0.021	0.955 ± 0.038	0.988 ± 0.064	1.06 ± 0.053	1.08 ± 0.052	1.19 ± 0.047
EIF2S3 (UniProt P41091)	1.02 ± 0.024	1.05 ± 0.045	0.967 ± 0.015	0.98 ± 0.071	0.981 ± 0.04	0.995 ± 0.038	0.956 ± 0.025	0.931 ± 0.065
CDC34 (UniProt P49427)	1.69 ± 0.2	1.07 ± 0.037	1.79 ± 0.077	1.15 ± 0.11	1.16 ± 0.092	1.12 ± 0.1	1.01 ± 0.078	1.06 ± 0.084
J3KNZ9 (UniProt Q9HAH7)	1.01 ± 0.12	0.933 ± 0.095	0.978 ± 0.056	0.984 ± 0.061	0.971 ± 0.051	1.01 ± 0.05	1.02 ± 0.015	1.01 ± 0.061
UniProt P48634|P48634-2|P48634-3	1.07 ± 0.034	1.06 ± 0.0091	1.19 ± 0.1	1.27 ± 0.03	1.42 ± 0.062	1.52 ± 0.096	1.7 ± 0.19	1.84 ± 0.28
HIST1H1B (UniProt P16401)	0.956 ± 0.023	0.937 ± 0.02	1.09 ± 0.037	1.15 ± 0.014	1.22 ± 0.042	1.272 ± 0.012	1.22 ± 0.039	1.73 ± 0.19
ESD (UniProt P10768)	0.959 ± 0.015	0.958 ± 0.032	0.924 ± 0.032	0.876 ± 0.025	0.882 ± 0.034	0.897 ± 0.04	0.875 ± 0.044	0.839 ± 0.059
UniProt O43665|O43665-2|O43665-3	0.802 ± 0.079	0.748 ± 0.035	0.872 ± 0.14	0.865 ± 0.068	0.791 ± 0.038	0.837 ± 0.034	0.79 ± 0.089	0.909 ± 0.14
YARS (UniProt P54577)	0.952 ± 0.037	0.969 ± 0.029	0.92 ± 0.042	0.878 ± 0.048	0.864 ± 0.061	0.874 ± 0.048	0.872 ± 0.043	0.849 ± 0.066
K7EPN2|P22830|P22830-2 (UniProt P22830)	1.06 ± 0.013	1.06 ± 0.034	0.972 ± 0.015	0.945 ± 0.055	0.958 ± 0.039	0.939 ± 0.03	0.928 ± 0.043	0.885 ± 0.05
ARID1A (UniProt O14497)	0.993 ± 0.031	1.06 ± 0.016	1.08 ± 0.055	1.08 ± 0.084	1.1 ± 0.1	1.12 ± 0.12	1.16 ± 0.17	1.13 ± 0.17
UniProt P54578|P54578-2	0.975 ± 0.029	0.998 ± 0.021	0.935 ± 0.027	0.922 ± 0.013	0.903 ± 0.026	0.897 ± 0.02	0.895 ± 0.038	0.876 ± 0.046
GSTM2 (UniProt P28161)	1.03 ± 0.058	0.947 ± 0.051	1 ± 0.1	0.976 ± 0.085	0.956 ± 0.1	0.932 ± 0.11	0.886 ± 0.091	0.899 ± 0.12
UniProt O75822|O75822-2	0.856 ± 0.038	0.825 ± 0.074	0.908 ± 0.09	0.954 ± 0.098	1.07 ± 0.17	1.32 ± 0.22	1.4 ± 0.3	1.77 ± 0.39
XPO1 (UniProt O14980)	1.01 ± 0.027	1.02 ± 0.033	0.936 ± 0.022	0.926 ± 0.072	0.916 ± 0.054	0.918 ± 0.033	0.882 ± 0.023	0.848 ± 0.044
TOMM40 (UniProt O96008)	1.01 ± 0.045	1.04 ± 0.031	0.953 ± 0.041	0.967 ± 0.018	0.946 ± 0.043	0.936 ± 0.037	0.939 ± 0.077	0.905 ± 0.061
UniProt P27540|P27540-2|P27540-4	0.978 ± 0.071	0.957 ± 0.12	0.957 ± 0.027	0.982 ± 0.11	1.02 ± 0.023	0.961 ± 0.055	0.961 ± 0.059	0.927 ± 0.027
DNAJC8 (UniProt O75937)	0.838 ± 0.14	0.801 ± 0.056	1.1 ± 0.17	1.09 ± 0.056	1.08 ± 0.14	1.14 ± 0.12	1.05 ± 0.21	1.3 ± 0.25
DLAT (UniProt P10515)	1.11 ± 0.22	1.28 ± 0.39	1.47 ± 0.56	1.85 ± 0.82	2.12 ± 1.1	2.06 ± 1.1	1.98 ± 0.98	1.91 ± 0.99
UniProt P17096|P17096-2	1.06 ± 0.062	1.06 ± 0.12	1.21 ± 0.081	1.33 ± 0.12	1.37 ± 0.14	1.69 ± 0.3	1.55 ± 0.21	2.02 ± 0.076
PARP1 (UniProt P09874)	1.02 ± 0.026	1.05 ± 0.034	1.05 ± 0.033	1.15 ± 0.052	1.31 ± 0.069	1.43 ± 0.054	1.47 ± 0.043	1.5 ± 0.028
I3L3Y9|I3L4X7|Q13227|Q13227-2 (UniProt Q13227)	0.978 ± 0.059	0.878 ± 0.0093	1.01 ± 0.13	1.01 ± 0.072	1.02 ± 0.11	1.06 ± 0.11	1.03 ± 0.13	1.08 ± 0.14
FXR2 (UniProt P51116)	1.08 ± 0.054	1.13 ± 0.081	1.27 ± 0.064	1.51 ± 0.14	1.8 ± 0.22	1.97 ± 0.25	2.13 ± 0.29	2.23 ± 0.35
UniProt O15042|O15042-2|E7ET15	1 ± 0.011	1.08 ± 0.013	1.15 ± 0.05	1.18 ± 0.094	1.24 ± 0.13	1.32 ± 0.14	1.4 ± 0.22	1.37 ± 0.23
